Compounds with a hit are over-represented: about 2.9% of the library has one in this group of screens.
GRK2 aptamer HTS: compounds blocking aptamer binding on GRK2 – biochemical, human GRK2, bead flow cytometry, HTS, primary screen; Beta-adrenergic receptor kinase 1 (Homo sapiens), P25098; FAM-aptamer displacement from GRK2; inhibition of aptamer binding, % at 10 µM; actives 0.59% (n = 330,000);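 active means inhibition of aptamer binding above 40%, roughly 3 SD of noise, on plates passing a quality check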;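 further: median bead fluorescence of bound FAM aptamer so fluorescent compounds give negative values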
Target sequence (P25098 whole entry, looked up): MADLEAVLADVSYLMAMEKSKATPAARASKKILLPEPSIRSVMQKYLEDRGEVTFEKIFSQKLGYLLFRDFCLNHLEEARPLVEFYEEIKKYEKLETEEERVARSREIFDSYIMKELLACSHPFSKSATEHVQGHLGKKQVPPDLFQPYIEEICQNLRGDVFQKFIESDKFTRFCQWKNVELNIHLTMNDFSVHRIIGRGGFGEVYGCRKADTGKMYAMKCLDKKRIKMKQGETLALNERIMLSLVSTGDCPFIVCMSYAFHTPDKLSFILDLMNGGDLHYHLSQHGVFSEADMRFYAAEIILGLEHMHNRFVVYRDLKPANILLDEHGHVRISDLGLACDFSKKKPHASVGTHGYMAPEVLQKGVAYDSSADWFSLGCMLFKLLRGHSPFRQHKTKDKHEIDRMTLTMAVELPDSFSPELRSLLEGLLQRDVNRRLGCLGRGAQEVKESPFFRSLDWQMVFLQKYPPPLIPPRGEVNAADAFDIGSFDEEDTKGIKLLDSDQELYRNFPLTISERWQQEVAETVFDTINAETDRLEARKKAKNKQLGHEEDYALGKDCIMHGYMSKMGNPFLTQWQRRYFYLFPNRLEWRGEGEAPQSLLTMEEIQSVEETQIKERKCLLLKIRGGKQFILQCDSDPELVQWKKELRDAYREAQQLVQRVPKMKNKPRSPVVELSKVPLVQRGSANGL
MEKK2 mut-MEK5: MEK5 binding signal on mutant MEKK2 PB1, primary screen, biochemical, multiplex bead flow cytometry, Alexa488-MEK5 | Alexa488-MEK5 binding to MEKK2 mutant | percent response, % at 10 µM | actives 0.35% (n = 290,000) | AID 1530, 2009; in the data active means percent response above about 24%, passing the limit was not always enough
B2AR ag: beta2AR agonists driving receptor internalization, primary screen, cell-based, FAP fluorogen, flow cytometry. actives 0.43% (n = 340,000). Am2.2-beta2AR cells. response, % (concentration not given with the values);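 active means response above a set limit, near 3 SD of response in nonfluorescent compounds, cut at about 42% in these data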
MEKK3 PB1 HTS: modulators of MEKK3-MEK5 PB1 binding, primary screen, biochemical, wildtype MEKK3, multiplex bead flow cytometry, Alexa488-MEK5; bead-based flow cytometry, Alexa488-MEK5 binding to MEKK3; actives lie on both sides; 0 = blocked by unlabeled MEK5, 100 = vehicle; binding response (% of control), % at 10 µM; actives 1.4% (n = 290,000); AID 1529, 2009;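 active means binding response more than 3 SD above or below the average of its plate-row segment, actives on both sides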;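 further: Alexa488 bead fluorescence after subtracting the streptavidin-only scavenger bead signal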
MEKK2 WT-MEK5: modulators of MEK5 binding to wildtype MEKK2, primary screen, biochemical, multiplex bead flow cytometry, Alexa488-MEK5; Mitogen-activated protein kinase kinase kinase 2 (Homo sapiens), Q9Y2U5; Alexa488-MEK5 binding to MEKK2 WT; actives lie on both sides; binding response (% of control), % at 10 µM; actives 1.1% (n = 290,000); AID 1531, 2009; in the data active means binding response below about 67% or above about 130%
B2AR ag CP1: beta2AR agonists via receptor internalization, confirmation, cell-based, FAP fluorogen, flow cytometry, single point, cherry pick 1. shares compounds with B2AR ag. Am2.2-beta2AR cells, FAP surface receptor; active compounds read low. percent response (surface receptor), % at 10 µM. actives 25% (n = 1,100). AID 540358, 2011;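 active means surface receptor percent response at or below 58%, roughly 3 SD from nonfluorescent compounds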
B2AR FAP counter: flagged in Am2.2 fluorescence counterscreen for beta-2AR agonists. shares compounds with B2AR ag. Am2.2 cells, FAP fluorogen flow cytometry; active compounds read low. calls only at 10 µM. 1,100 tested, under 10 active. AID 588765;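 active means percent response below a set limit in fluorescence channel 1 and below 50% in channel 8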
An asterisk follows results filed as active; i = inactive; . = not tested or not shown.

SMILES	GRK2 aptamer HTS	MEKK2 mut-MEK5	B2AR ag	MEKK3 PB1 HTS	MEKK2 WT-MEK5	B2AR ag CP1	B2AR FAP counter
CCN(CC(=O)Nc1ccc(OC)cc1)C(=O)C1CCN(C(=O)c2ccc(Cl)cc2)CC1	0	.	5	.	.	.	.
Cc1nc(SCc2ccc(Cl)cc2)ncc1C(=O)O	0	-4	4	101	98	.	.
Cc1cccc(C)c1NC(=O)Cn1nnc(-c2ccc(N3CCOCC3)cc2)n1	1	-4	-10	98	92	103	i
Oc1c(Cl)cc(Cl)cc1/C=C/c1ccc2cccc(O)c2n1	0	-2	-15	100	97	.	.
O=C(NCc1ccco1)C1CCCN1C(=O)Nc1ccccc1 (configuration not stated)	0	3	-7	102	102	.	.
Cc1ccc(S(=O)(=O)Nc2ccccc2C(=O)N2CCCCC2C)c(C)c1NS(C)(=O)=O (configuration not stated)	3	0	1	101	97	.	.
NNc1nc2ccc(F)cc2s1	2	-2	0	94	92	.	.
CC(C)CN(C(=O)COC(=O)c1ccc2c(c1)OCO2)c1c(N)n(Cc2ccccc2)c(=O)[nH]c1=O	0	.	-1	.	.	.	.
O=C(OCC(=O)N1CCCc2ccccc21)c1ccccc1OC(F)F	9	.	8	.	.	.	.
Cc1ccc(-c2csc3ncnc(SCC(=O)Nc4nnc(C)s4)c23)cc1	0	-2	-2	96	92	.	.
COc1ccc(S(=O)(=O)N(Cc2cccnc2)Cc2cc3ccccc3[nH]c2=O)cc1	1	14	-5	107	114	152	i
CC(=O)Nc1ccc(NC(=O)CCOc2ccccc2C)cc1	0	1	-4	104	104	.	.
O=C(CSc1ccccn1)c1ccc2c(c1)OCO2	2	2	53*	103	101	94	i
O=C(CCn1c(=O)[nH]c2ccsc2c1=O)NCc1ccc(F)cc1	0	-2	-7	105	104	95	i
Cc1cc2oc(=O)cc(Cn3ncc(Cl)c(Cl)c3=O)c2cc1Cl	2	2	9	101	97	.	.
CC(/C=C/c1ccccc1)=N\NC(N)=S	4	2	-6	98	104	91	i
CC(=O)Nc1c(Cl)c2c(c(Cl)c1Br)-c1ccc(Cl)cc1C2	.	.	-1	.	.	.	.
COc1ccccc1-c1cc(C(F)(F)F)nc(S(=O)(=O)CCCC(=O)NC(C)C)n1	0	1	98*	104	105	54*	i
CC(=O)N1CCc2cc(C(=O)CN3CCN(c4cccc(Cl)c4)CC3)ccc21	0	2	57*	94	96	9.1*	i
Cc1ccc(-c2nc(NC(=O)c3nn(C)cc3[N+](=O)[O-])sc2C)cc1C	0	.	80*	.	.	48*	i
CC(=O)Oc1c(Br)cc(N(C(C)=O)S(=O)(=O)c2ccccc2)c2ccccc12	4	2	60*	106	103	107	i
CN(C)C(CNC(=O)c1ccc(S(=O)(=O)Nc2ccccc2F)cc1)c1ccco1 (configuration not stated)	0	.	-6	.	.	.	.
Cc1ccc(C(=O)OCC(=O)NCCc2ccccc2)cc1C	0	.	-7	.	.	.	.
Cn1nnnc1Sc1ncnc2scc(-c3ccc(Cl)cc3)c12	2	.	85*	.	.	6.3*	i
CCOC(=O)/C(C#N)=C/c1ccc(OCC(=O)Nc2ccc(C)c(C)c2)c(OC)c1	0	-1	7	96	94	.	.
SMILES	GRK2 aptamer HTS	MEKK2 mut-MEK5	B2AR ag	MEKK3 PB1 HTS	MEKK2 WT-MEK5	B2AR ag CP1	B2AR FAP counter
Cc1c(Cl)c([N+](=O)[O-])nn1CC(=O)N1CCN(Cc2ccccc2)CC1	3	-3	-2	96	98	.	.
COc1ccccc1/C=N/NC(=O)CNC(=O)c1ccc(S(=O)(=O)N2CCCC2)cc1	0	-2	-2	103	101	.	.
Cc1cc(C)cc(NS(=O)(=O)c2c(C)[nH]c(=O)[nH]c2=O)c1	2	10	-5	106	106	.	.
CCCCN(CC)C(=O)Cn1ncc2c3ccccc3n(CCC)c2c1=O	4	-1	-12	96	96	.	.
O=C(COc1ccccc1F)N1N=C(c2cccs2)CC1c1ccco1 (configuration not stated)	.	.	6	.	.	.	.
Nn1c(SCc2cn3ccccc3n2)nnc1-c1ccncc1	2	-2	45*	94	93	105	i
Fc1cccc(F)c1[B-](F)(F)F	.	.	0	.	.	.	.
COc1ccc(CCNC(=O)Cc2cccc(C(F)(F)F)c2)cc1OC	2	-2	83*	101	101	102	i
COc1cccc(NC(=O)c2cc3ccccc3oc2=O)c1	2	3	-3	106	103	.	.
COc1ccc(CCNCC(O)COc2ccc(OC)cc2C(C)(C)C)cc1 (configuration not stated)	0	1	45*	101	124	99	i
O=C(CCS(=O)(=O)c1ccccc1)N1CCN(c2ccc(F)cc2)CC1	0	-6	5	97	82	.	.
Cc1ccc(Nc2nnc(SCC(=O)NC3CCCc4ccccc43)s2)cc1 (configuration not stated)	0	9	-6	102	99	.	.
COc1ccc(-c2cccc(NC(=O)c3cccs3)c2)nn1	2	.	2	.	.	.	.
O=C(CN1C(=O)NC(Cc2ccccc2)C1=O)Nc1ccc(F)c(Cl)c1 (configuration not stated)	2	.	2	.	.	.	.
O=C(CCNC(=O)c1ccc(Br)cc1)Nc1nc2ccccc2[nH]1	.	.	-6	.	.	.	.

From PubChem
